Results taken from ChEMBL document CHEMBL1961873, “Compounds: GSK PKIS; Assays: Nanosyn kinase panel” (2012).

Key:
[1] = target: MAP/microtubule affinity-regulating kinase 3 (Homo sapiens) (UniProt P27448); conditions: at 1 µM;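 also: reported values are averaged percent inhibition of MARK3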
[2] = target: T1, MAP/microtubule affinity-regulating kinase 4 (Homo sapiens) (UniProt Q96L34); conditions: at 0.1 µM
T1 sequence (whole entry): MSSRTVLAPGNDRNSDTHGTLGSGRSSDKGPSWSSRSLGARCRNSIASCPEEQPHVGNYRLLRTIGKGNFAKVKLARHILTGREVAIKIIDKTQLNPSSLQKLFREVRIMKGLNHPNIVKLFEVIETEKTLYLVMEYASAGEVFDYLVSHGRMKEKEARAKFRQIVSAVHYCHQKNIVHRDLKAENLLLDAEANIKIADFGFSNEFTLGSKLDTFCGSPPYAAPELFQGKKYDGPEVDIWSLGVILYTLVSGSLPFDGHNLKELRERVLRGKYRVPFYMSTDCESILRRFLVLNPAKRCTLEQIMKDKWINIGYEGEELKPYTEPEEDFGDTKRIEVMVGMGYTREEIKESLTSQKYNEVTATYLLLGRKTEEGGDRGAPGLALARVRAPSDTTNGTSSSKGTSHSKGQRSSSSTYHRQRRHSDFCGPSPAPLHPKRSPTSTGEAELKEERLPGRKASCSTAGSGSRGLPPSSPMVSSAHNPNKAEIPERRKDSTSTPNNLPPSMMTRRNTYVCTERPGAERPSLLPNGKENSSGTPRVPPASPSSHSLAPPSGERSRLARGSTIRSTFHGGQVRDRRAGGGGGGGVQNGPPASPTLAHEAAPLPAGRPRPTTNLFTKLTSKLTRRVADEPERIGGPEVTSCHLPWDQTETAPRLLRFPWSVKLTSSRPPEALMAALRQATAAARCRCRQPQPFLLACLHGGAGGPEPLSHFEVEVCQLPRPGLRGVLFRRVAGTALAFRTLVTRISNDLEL

[3] = target: T1, MAP/microtubule affinity-regulating kinase 4 (Homo sapiens); conditions: at 1 µM
[4] = target: Maternal embryonic leucine zipper kinase (Homo sapiens) (UniProt Q14680); conditions: at 0.1 µM
[5] = target: Maternal embryonic leucine zipper kinase (Homo sapiens) (UniProt Q14680); conditions: at 1 µM
[6] = target: MAP kinase-interacting serine/threonine-protein kinase 1 (Homo sapiens) (UniProt Q9BUB5); conditions: at 0.1 µM
[7] = target: MAP kinase-interacting serine/threonine-protein kinase 1 (Homo sapiens) (UniProt Q9BUB5); conditions: at 1 µM
[8] = target: MAP kinase-interacting serine/threonine-protein kinase 2 (Homo sapiens) (UniProt Q9HBH9); conditions: at 0.1 µM
[9] = target: MAP kinase-interacting serine/threonine-protein kinase 2 (Homo sapiens) (UniProt Q9HBH9); conditions: at 1 µM
[10] = target: Serine/threonine-protein kinase MARK2 (Homo sapiens) (UniProt Q7KZI7); conditions: at 0.1 µM
[11] = target: Serine/threonine-protein kinase MARK2 (Homo sapiens) (UniProt Q7KZI7); conditions: at 1 µM
[12] = target: PAS domain-containing serine/threonine-protein kinase (Homo sapiens) (UniProt Q96RG2); conditions: at 0.1 µM
[13] = target: PAS domain-containing serine/threonine-protein kinase (Homo sapiens) (UniProt Q96RG2); conditions: at 1 µM
[14] = target: Phosphorylase b kinase gamma catalytic chain, skeletal muscle/heart isoform (Homo sapiens) (UniProt Q16816); conditions: at 0.1 µM
[15] = target: Phosphorylase b kinase gamma catalytic chain, skeletal muscle/heart isoform (Homo sapiens) (UniProt Q16816); conditions: at 1 µM
[16] = target: T2, Phosphorylase b kinase gamma catalytic chain, liver/testis isoform (Homo sapiens) (UniProt P15735); conditions: at 0.1 µM
T2 sequence (whole entry): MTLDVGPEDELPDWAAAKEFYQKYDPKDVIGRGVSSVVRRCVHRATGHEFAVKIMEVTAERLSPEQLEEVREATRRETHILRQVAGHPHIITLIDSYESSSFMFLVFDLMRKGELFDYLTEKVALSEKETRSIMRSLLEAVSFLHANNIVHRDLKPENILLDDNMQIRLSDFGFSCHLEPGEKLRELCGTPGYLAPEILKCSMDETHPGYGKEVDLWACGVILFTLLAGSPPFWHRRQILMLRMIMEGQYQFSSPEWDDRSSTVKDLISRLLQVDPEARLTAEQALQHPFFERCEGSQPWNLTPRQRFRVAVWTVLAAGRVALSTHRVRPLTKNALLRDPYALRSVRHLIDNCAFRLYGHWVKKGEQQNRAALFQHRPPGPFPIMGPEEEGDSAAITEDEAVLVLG

[17] = target: T2, Phosphorylase b kinase gamma catalytic chain, liver/testis isoform (Homo sapiens); conditions: at 1 µM
[18] = target: Serine/threonine-protein kinase pim-1 (Homo sapiens) (UniProt P11309); conditions: at 0.1 µM
[19] = target: Serine/threonine-protein kinase pim-1 (Homo sapiens) (UniProt P11309); conditions: at 1 µM
[20] = target: Serine/threonine-protein kinase pim-2 (Homo sapiens) (UniProt Q9P1W9); conditions: at 0.1 µM;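 also: reported value is the mean percent inhibition of PIM2, measured in the GSK PKIS kinase inhibitor set screen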
Serine/threonine-protein kinase pim-2 (Homo sapiens), sequence (Q9P1W9 whole entry, looked up): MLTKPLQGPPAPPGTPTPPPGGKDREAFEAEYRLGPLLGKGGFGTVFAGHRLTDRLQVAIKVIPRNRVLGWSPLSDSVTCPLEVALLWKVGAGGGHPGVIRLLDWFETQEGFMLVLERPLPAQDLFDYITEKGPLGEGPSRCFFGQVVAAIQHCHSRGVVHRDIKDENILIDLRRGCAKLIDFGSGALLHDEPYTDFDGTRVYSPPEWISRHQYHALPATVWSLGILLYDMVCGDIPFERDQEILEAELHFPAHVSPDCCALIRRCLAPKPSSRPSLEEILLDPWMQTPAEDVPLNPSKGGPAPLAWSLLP

PAS domain-containing serine/threonine-protein kinase (Homo sapiens), sequence (Q96RG2 whole entry, the tested form may be a part, canonical isoform): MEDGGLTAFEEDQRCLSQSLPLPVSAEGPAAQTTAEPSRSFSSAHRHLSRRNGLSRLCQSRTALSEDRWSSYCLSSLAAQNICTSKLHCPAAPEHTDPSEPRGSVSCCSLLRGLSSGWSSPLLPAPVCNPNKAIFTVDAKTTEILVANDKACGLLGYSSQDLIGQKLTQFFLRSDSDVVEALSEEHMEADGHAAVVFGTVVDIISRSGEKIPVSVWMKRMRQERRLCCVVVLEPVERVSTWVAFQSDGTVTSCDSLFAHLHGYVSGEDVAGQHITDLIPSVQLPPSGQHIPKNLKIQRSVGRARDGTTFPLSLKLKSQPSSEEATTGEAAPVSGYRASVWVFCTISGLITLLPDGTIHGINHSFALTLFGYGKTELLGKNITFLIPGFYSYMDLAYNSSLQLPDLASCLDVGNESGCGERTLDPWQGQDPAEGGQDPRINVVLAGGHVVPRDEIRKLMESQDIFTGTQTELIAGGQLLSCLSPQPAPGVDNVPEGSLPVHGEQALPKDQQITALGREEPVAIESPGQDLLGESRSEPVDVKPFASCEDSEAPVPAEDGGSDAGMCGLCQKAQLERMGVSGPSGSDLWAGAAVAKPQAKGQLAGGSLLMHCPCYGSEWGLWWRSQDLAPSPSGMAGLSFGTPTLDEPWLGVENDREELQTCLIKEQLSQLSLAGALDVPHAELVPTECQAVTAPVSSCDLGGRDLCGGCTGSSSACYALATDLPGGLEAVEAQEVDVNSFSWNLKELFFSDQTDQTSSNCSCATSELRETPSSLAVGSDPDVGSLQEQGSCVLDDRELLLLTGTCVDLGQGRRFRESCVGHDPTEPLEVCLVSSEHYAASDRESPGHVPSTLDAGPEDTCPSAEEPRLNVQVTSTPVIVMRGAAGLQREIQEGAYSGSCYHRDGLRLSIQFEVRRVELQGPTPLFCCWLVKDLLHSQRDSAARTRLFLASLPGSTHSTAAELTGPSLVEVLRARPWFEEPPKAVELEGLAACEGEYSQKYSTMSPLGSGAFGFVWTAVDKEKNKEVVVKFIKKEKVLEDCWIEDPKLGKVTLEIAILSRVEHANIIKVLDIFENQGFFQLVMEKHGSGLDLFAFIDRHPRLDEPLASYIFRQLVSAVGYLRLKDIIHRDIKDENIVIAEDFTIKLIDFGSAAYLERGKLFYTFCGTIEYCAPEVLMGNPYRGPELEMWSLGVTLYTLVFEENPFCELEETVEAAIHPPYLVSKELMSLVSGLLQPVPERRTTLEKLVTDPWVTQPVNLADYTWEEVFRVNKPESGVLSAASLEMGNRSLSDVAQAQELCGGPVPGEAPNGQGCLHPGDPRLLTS
MAP/microtubule affinity-regulating kinase 3 (Homo sapiens), sequence (P27448 whole entry, looked up): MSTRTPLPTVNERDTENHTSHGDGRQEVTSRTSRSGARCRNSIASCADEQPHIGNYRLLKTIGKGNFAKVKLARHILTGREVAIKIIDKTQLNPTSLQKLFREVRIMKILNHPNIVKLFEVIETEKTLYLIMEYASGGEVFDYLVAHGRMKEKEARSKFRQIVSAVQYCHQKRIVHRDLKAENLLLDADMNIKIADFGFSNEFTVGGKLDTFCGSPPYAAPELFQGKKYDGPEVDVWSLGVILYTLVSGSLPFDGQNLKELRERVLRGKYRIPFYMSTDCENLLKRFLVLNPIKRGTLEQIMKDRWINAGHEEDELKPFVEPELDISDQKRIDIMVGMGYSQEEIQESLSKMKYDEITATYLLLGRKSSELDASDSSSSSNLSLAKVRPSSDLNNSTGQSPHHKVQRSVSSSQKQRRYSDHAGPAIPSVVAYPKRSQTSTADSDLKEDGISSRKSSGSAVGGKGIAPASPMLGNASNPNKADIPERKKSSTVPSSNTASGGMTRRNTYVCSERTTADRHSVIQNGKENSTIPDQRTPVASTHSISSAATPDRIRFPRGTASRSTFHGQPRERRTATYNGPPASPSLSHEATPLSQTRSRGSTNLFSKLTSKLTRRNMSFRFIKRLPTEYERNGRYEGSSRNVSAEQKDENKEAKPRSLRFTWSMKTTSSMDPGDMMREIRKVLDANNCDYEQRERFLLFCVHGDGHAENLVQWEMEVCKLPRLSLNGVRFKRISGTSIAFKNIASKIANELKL
MAP kinase-interacting serine/threonine-protein kinase 1 (Homo sapiens), sequence (Q9BUB5 whole entry, looked up): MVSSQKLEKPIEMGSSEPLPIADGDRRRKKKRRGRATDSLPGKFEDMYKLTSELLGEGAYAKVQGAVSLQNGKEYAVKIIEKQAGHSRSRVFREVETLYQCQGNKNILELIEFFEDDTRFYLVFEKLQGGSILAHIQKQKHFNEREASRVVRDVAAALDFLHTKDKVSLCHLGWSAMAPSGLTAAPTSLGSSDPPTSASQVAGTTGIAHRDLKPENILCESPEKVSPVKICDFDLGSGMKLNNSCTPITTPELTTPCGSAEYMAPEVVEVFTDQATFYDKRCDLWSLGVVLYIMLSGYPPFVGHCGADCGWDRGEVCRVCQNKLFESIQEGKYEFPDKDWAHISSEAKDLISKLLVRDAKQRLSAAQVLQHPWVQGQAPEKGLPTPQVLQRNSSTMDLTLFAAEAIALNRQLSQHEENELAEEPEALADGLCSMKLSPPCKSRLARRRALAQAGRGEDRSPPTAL
Phosphorylase b kinase gamma catalytic chain, skeletal muscle/heart isoform (Homo sapiens), sequence (Q16816 whole entry, looked up, canonical isoform): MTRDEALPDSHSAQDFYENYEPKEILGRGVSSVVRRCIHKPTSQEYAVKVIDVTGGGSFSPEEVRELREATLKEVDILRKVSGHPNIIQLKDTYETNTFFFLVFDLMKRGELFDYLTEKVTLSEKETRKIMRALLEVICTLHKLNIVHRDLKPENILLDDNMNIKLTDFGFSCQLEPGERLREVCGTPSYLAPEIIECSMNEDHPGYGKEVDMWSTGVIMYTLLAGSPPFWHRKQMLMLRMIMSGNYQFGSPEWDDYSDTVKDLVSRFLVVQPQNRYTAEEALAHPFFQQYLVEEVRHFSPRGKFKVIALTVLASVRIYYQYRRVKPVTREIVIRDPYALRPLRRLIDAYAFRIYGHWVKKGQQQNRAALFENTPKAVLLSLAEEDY
Serine/threonine-protein kinase MARK2 (Homo sapiens), sequence (Q7KZI7 whole entry, the tested form may be a part): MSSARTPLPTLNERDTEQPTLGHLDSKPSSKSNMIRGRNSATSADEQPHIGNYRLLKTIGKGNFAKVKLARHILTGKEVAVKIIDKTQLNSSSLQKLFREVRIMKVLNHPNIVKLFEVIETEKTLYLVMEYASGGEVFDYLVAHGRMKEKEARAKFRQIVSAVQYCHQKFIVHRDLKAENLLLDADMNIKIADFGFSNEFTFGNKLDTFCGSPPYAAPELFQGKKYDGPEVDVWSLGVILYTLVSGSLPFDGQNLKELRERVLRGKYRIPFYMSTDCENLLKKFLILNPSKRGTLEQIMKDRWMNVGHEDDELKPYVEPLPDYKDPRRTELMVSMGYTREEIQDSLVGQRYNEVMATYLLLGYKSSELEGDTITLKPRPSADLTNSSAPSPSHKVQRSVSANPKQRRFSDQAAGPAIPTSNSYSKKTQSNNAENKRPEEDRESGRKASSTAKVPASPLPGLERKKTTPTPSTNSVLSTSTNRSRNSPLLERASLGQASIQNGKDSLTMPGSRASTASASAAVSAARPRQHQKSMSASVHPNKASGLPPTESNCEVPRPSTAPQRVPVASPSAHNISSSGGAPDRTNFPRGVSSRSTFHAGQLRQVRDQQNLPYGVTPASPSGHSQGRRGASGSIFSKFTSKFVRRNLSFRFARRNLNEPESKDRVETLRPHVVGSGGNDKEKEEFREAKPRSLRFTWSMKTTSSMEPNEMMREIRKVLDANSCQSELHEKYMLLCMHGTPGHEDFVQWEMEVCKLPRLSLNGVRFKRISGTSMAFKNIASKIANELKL
Maternal embryonic leucine zipper kinase (Homo sapiens), sequence (Q14680 whole entry, looked up): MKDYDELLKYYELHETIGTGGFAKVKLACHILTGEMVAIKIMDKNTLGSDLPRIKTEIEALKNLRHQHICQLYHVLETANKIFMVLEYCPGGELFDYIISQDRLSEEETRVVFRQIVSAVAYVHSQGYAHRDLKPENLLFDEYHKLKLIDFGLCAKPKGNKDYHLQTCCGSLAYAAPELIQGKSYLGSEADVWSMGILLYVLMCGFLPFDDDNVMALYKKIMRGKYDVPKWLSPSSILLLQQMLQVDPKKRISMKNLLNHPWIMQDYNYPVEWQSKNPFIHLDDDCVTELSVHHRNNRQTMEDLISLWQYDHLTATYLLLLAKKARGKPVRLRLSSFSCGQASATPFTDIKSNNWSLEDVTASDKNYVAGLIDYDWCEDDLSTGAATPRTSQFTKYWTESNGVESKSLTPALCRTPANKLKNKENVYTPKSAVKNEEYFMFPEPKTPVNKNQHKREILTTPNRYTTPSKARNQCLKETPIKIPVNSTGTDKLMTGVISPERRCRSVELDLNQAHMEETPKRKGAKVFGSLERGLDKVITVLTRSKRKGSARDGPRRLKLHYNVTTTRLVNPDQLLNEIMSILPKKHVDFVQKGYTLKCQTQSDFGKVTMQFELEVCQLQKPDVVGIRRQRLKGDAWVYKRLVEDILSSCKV
Serine/threonine-protein kinase pim-1 (Homo sapiens), sequence (P11309 whole entry, looked up): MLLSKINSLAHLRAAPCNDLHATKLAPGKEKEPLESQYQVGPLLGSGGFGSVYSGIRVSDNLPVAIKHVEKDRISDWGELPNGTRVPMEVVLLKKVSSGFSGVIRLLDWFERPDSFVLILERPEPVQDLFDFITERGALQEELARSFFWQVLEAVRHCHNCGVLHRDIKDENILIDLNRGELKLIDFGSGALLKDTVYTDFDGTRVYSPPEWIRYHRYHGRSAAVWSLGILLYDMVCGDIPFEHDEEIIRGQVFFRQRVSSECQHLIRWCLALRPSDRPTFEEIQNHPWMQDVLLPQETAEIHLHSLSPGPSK

| SMILES | inhibition [1] [%] | inhibition [2] [%] | inhibition [3] [%] | inhibition [4] [%] | inhibition [5] [%] | inhibition [6] [%] | inhibition [7] [%] | inhibition [8] [%] | inhibition [9] [%] | inhibition [10] [%] | inhibition [11] [%] | inhibition [12] [%] | inhibition [13] [%] | inhibition [14] [%] | inhibition [15] [%] | inhibition [16] [%] | inhibition [17] [%] | inhibition [18] [%] | inhibition [19] [%] | inhibition [20] [%] |
| --- | --- | --- | --- | --- | --- | --- | --- | --- | --- | --- | --- | --- | --- | --- | --- | --- | --- | --- | --- | --- |
| O=C1NC(=O)C(c2ccc(Cl)cc2)=C1Nc1ccc(Cl)c(C(=O)O)c1 | 1.91 | -0.05 | 1.71 | -3.46 | 1.25 | -0.24 | -0.57 | -0.57 | 0.11 | -0.46 | 2.17 | -0.66 | -1.05 | -1.07 | 1.44 | -3.95 | -5.8 | -0.65 | -0.5 | 1.05 |
| CC(C)=Cc1cccc2c1/C(=N/Nc1ccc(S(N)(=O)=O)cc1)C(=O)N2 | 20.6 | 1.89 | 20 | 0.98 | 25.6 | 0.23 | 7.18 | 1.9 | 4.65 | 1.87 | 14.2 | 0.93 | 1.77 | 0.64 | 26.6 | 1.74 | 8.45 | 1.05 | 1.77 | 0.72 |
| Cc1nnc(-c2ccc(C)c(-c3ccc(C(=O)Nc4cccc(C#N)c4)cc3)c2)o1 | 4.82 | 0.41 | 1.13 | -0.46 | 6.64 | 1.54 | 4.88 | 0.9 | 3.32 | -1.11 | 0.87 | 0.45 | 4.14 | 2.07 | 6.42 | 2.78 | 4.43 | -0.05 | 0.66 | 0.29 |
| Nc1nc(-c2ccccn2)c(-c2ccc3ncccc3n2)s1 | 8.13 | 0.3 | 2.26 | 3.67 | 7.64 | 2.16 | 5.61 | 1 | 5.53 | -3.64 | 1.77 | -0.2 | -0.49 | 0.58 | 4.27 | 4.79 | 5.31 | 0.81 | 2.21 | -0.67 |
| [O-][S+]1CCN(Cc2ccc(-c3ccc4ncnc(Nc5ccc(OCc6ccccc6)c(F)c5)c4c3)o2)CC1 | 1.39 | 0.67 | 1.47 | 2.88 | 1.82 | 2.24 | 4.41 | 1.32 | 9.37 | -1.34 | 0.88 | -0.22 | -1.35 | 1.18 | -5.45 | 2.22 | 0.5 | 0.8 | 0.1 | -0.49 |
| COc1cc2ncn(-c3cc(O[C@H](C)c4ccccc4Cl)c(C(N)=O)s3)c2cc1OC | 37.2 | 4.58 | 32 | 4.94 | 23.7 | 3.54 | 11.9 | 3.53 | 11.8 | 2.26 | 17.8 | 1.62 | 5.27 | 3.66 | 6.72 | 6.57 | 12.9 | 1.15 | 3.93 | 0.26 |
| Cc1ccc(NC(=O)c2ccnc(N3CCCC3)c2)cc1-c1ccc(C(=O)NCC2CC2)cc1 | 0.65 | 4.16 | 5.97 | 4.85 | 7.99 | 1.78 | 6.57 | -0.01 | 1.11 | 0.13 | 6.34 | -0.05 | -1.71 | 6.43 | 11 | 5.9 | 5.73 | 0.89 | 1.92 | -2.62 |
